Test results published in PubChem BioAssay (NCI).
This is part of a sample that, as a whole, favours compounds with a hit. Of some 83,000 tested, about 20% had one in any assay.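 Activity criterion: percent growth below 10, measured after cells in 96-well plates were exposed to a single compound concentration for 48 hours.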 Active and inactive are the calls of the source.

Tested on: HL-60(TB) leukemia
Assay: NCI-60 one-dose screen, 48 h (100 = growth as untreated, 0 = no growth, -100 = all killed)
Conditions: 10 µM unless noted

SMILES | growth
CCCCCc1ccc(S(=O)(=O)N(C(C)=O)c2cccc(-c3csc(N(CCN4CCN(C)CC4)C(C)=O)n3)c2)cc1 | -52.8% (active)
C#C[C@]1(O)CC[C@H]2[C@@H]3CC=C4c5sc(-c6ccc(C)cc6)nc5CC[C@]4(C)[C@H]3CC[C@@]21C | -2.49% (active)
CCOC(=O)c1c(NC(=O)c2cccc(C(F)(F)F)c2)sc2c3c(ccc12)OCN(C)C3 | -56.3% (active)
N#Cc1c(NC(=O)c2cccc(C(F)(F)F)c2F)sc2c1CCC(=O)C2 | -17.4% (active)
Cc1nc(N)sc1-c1csc(Nc2ccc(C(F)(F)F)cc2)n1 | 27.9% (inactive)
Cc1[nH]c(C(=O)Nc2ccc(C(N)=O)cc2N2CCOC(C)C2)c(Cl)c1Cl (centres undefined) | 98.1% (inactive)
CCCCCC[n+]1ccc(SCC(=O)n2ccc3ccccc32)c2ccccc21 | 74.8% (inactive)
COc1cc(OC)c(S(=O)(=O)NNC(=O)c2ccncc2)cc1C(=O)/C=C/c1ccc(C)cc1 | 51.2% (inactive)
CCCCCc1ccc(S(=O)(=O)Nc2cc(-c3csc(NC(=O)CN4CCN(C)CC4)n3)ccc2OC)cc1 | -52.4% (active)
C#C[C@]1(O)CC[C@H]2[C@@H]3CC=C4c5sc(-c6ccc7c(c6)OCO7)nc5CC[C@]4(C)[C@H]3CC[C@@]21C | 46.8% (inactive)
COc1ccc(C(=O)Nc2ncc(Cc3ccccc3Cl)s2)cc1 | -1.93% (active)
Fc1ccc(-c2cc3nc(C(Cl)Cl)nc(-c4ccco4)n3n2)cc1 | -42.7% (active)
CC(c1ccccc1)N1CSc2nc3ncncc3n2C1 (centres undefined) | 17.4% (inactive)
Cn1c(SCC(=O)c2ccc(Br)cc2)nc2ccccc2c1=O | 92.1% (inactive)
